According to the supplement of paper PMC6555819:

Tests used:
Assay in all cases: PBM binding z-score (relative to random genomic background probes); higher = stronger binding; sequences stand for … in GC…GCGATTGACAGCGTAGAATGAAGG
[1] = test system: RARb homodimer (NR concentration 270 nM)
How it was run: (§1)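 For binding z-scores, the reference was random background probes on custom Agilent 4×180K protein-binding microarrays. These arrays were incubated 1 h with ligand-free nuclear receptor dimers in PBS pH 7.4, 2% milk, 0.02% Triton X-100, 1 mM DTT, 0.2 mg/mL BSA and 0.4 mg/ml salmon testes DNA. Fluorescence was scanned after antibody detection of each partner (one per run) and regression-normalized.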

[2] = test system: RARg:RXRa (NR concentration 270 nM, RXRa partner concentration 90 nM)
How it was run: as §1

[3] = test system: RARg homodimer (NR concentration 270 nM)
How it was run: as §1

[4] = test system: RXRa DBDmut IVT, anti-RXR (DBD mutation: RXRa K156A/R161A, NR concentration 90 nM)
How it was run: as §1

[5] = test system: RXRa homodimer (NR concentration 180 nM)
How it was run: as §1

[6] = test system: THRa:RXRa (NR concentration 90 nM, RXRa partner concentration 90 nM)
How it was run: as §1

[7] = test system: THRa homodimer (NR concentration 90 nM)
How it was run: as §1

[8] = test system: VDR homodimer (NR concentration 270 nM)
How it was run: as §1

Sequence	PBM binding z-score [1]	PBM binding z-score [2]	PBM binding z-score [3]	PBM binding z-score [4]	PBM binding z-score [5]	PBM binding z-score [6]	PBM binding z-score [7]	PBM binding z-score [8]
TAGCCTAGGTCAGATCGTGCCAGTATACGCTATA	2.22	2.83	3.28	-0.193	1.33	2.46	0.0586	-0.325
CCTAGGAGGACAACAGGAGGTCAGAGCTGCCAGA	3.64	3.49	3.47	0.503	2.25	2.82	1.1	1.4
GATACAGGGTCAGCTAGAGGCTAGAGTATGGAAA	2.76	5.74	4.56	0.988	4.23	2.86	0.194	0.266
CAAACTAGGTCACAGAGGTCCAAGTCCGTGCGTA	3.68	4.67	5.11	1.99	3.35	3.83	1.52	2.2
CCTTACGGGTCAAGCTTATAGCACGGGTGGTACG	2.82	4.93	4.64	1.11	5.08	2.23	-0.294	0.754
TTACCAAGGTGAGCTGAGTTCGTTGATCCAACTC	0.421	0.2	0.307	0.458	0.157	2.71	0.173	3.63
TCTTTTAGATCAACAGGAGGTTAAGAAAGATCGA	0.623	1.24	0.914	1.31	1.48	1.08	-0.0396	-0.0983
ATATGTAGATTACATCCGGGTCATTCAGGCTATG	2.23	1.66	1.21	1.02	2.2	3.14	2.27	2.43
CATACAGGGTCAGCTAGGCGAGAGTAGGGACGGC	3.12	4.39	4.53	1.72	4.02	3.05	1.01	0.943
TCGAGTAGGATAGGGGCATTCAGAATGGCGTCGA	0.241	-0.218	-0.225	0.0984	0.155	0.209	-0.171	0.237
CCTAGTTCGTCAAGGTCACACACGCTATAGGTAC	4.36	4.84	4.77	4.16	4.74	4.39	4.47	6.91
TCTTGTAGATCAAGCAGGTTATGAAAGCCTGAGT	-0.0622	0.0667	-0.307	0.366	0.465	0.302	-0.815	-0.186
CAAACTAGGTCGAAGGTCAAAGTCGAGCCAACCA	3.79	5.7	4.29	1.85	6.86	3.5	0.693	1.71
TCTGGTAGATCAAAGGTTAAGAAAGCCGAAGCCT	1.4	1.89	0.73	0.747	3.05	1.33	-0.327	0.151
AGAATGAGGTTGTACGTAGATCAGGGAAGAAAGT	0.561	0.15	0.156	0.679	0.32	0.638	0.288	0.389
GCTAGCAGGCCATTTGGGTCACTCGATGACGGGC	1.9	0.925	1.25	0.253	0.666	1.66	0.48	0.416
TCTAGCAGGACAGAGGGTCACTCAAGAGGTACGG	2.77	2.39	2.11	0.168	2.48	1.86	-0.03	0.674
ATCGAAATGTCGACGAGGTGAGTATACACCGTTT	0.224	0.712	0.657	-0.0108	0.492	1.43	0.345	-0.13
CAGCCTAGGTCAGGGCCAGTTTAGGAGGAACGTT	2.63	3.06	3.48	0.133	1.63	2.2	0.659	-0.142

Sequence	PBM binding z-score [1]	PBM binding z-score [2]	PBM binding z-score [3]	PBM binding z-score [4]	PBM binding z-score [5]	PBM binding z-score [6]	PBM binding z-score [7]	PBM binding z-score [8]
CCTACTGGGCCAAAGGTCATTGTTTCCAATGCTC	4.48	5.41	3.97	1.26	5.82	3.29	0.832	2.26
CATACAGGGTCAGCTAGGCCCGAGTAGGGACGGC	3.14	4.41	4.89	1.18	4.55	3.14	0.566	0.91
ATCGAAAGGTCGAAGGTGTGTATACCCACCCGAA	2.15	3.83	3.73	0.844	4.12	1.6	-0.397	0.639
TCGAGTAGGTTACCAATGGGGCATTCACCTTTCT	1.29	1.38	0.58	0.49	0.913	0.504	-0.317	-0.574
GCTGCTAGGTCAGGTTGGTCAGCGAACGGGTACG	2.73	2.68	4.03	0.514	1.11	1.8	0.422	0.896
CCTAGTTGGTCAGAAGGTCACACACCGGATATGA	4.46	4.85	4.38	0.926	4.4	3.12	1.59	2.21
CGTCATAGTTCAAGGTAACGTAACAGAAAGCAGC	2.2	2.96	3.42	2.26	1.99	2.32	1.16	0.917
CCGAGTAGGTTATGGGGCATTAAGGCAACGGTGA	1.08	0.561	0.543	-0.314	0.65	0.981	0.598	0.0646
TCGAGTAGGGTACCAATGGGGCATTCAGCTTTCT	0.23	-0.106	-0.439	-0.161	0.0647	-0.59	-0.915	-0.697
AGAATGAGGTTATACGTATATCAGGGAAGAAAGT	0.94	1.77	1.35	1.42	2.34	2.5	0.645	0.832
AGAACGAGGGCACGCTGATTTGATAGCAGAGTAG	1.14	1.65	1.92	1.63	1.38	1.65	-0.138	0.667
GATTCAGGGTCAAGGCCAGAGTACGCGTATTGAT	4.04	6.08	5.81	3.03	7.1	3.87	2	3.02
CTAACTAGGTCAAGGACAGTGAATCTCCGCACGC	3.16	3.64	4.21	1.34	2.64	3.08	2.01	0.398
ATTTCTAGGTAACAAGTTCAGTGAAAGAGAGGAC	2.14	1.75	1.66	1.44	1.12	1.83	1.35	3.04
CGAACTAGGTCATGCAGGACAGTGAATACATTGA	2.8	3.87	4.66	1.87	2.67	2.96	1.35	1.31
CAAACTAGGTCAGGGTCAAAGTCGGTTTGTGCCA	4.45	5.19	5.4	2.77	5.47	3.89	2.25	4.18
ACGATTAGTTGACTTAGGGCAACCGATACGACGC	0.941	0.65	0.654	0.0967	0.512	1.43	0.264	-0.201
AGAACGAGGGCTATGAGTTGATAGCACGGGTGGC	-0.36	-0.0451	-0.0854	-0.264	0.416	-0.476	-0.913	-0.036
CCTTACGGGTCACTCCAGTTTATAGCATCGGAGT	2.7	4.06	4.22	1.78	3.83	4.11	0.161	2.06

Sequence	PBM binding z-score [1]	PBM binding z-score [2]	PBM binding z-score [3]	PBM binding z-score [4]	PBM binding z-score [5]	PBM binding z-score [6]	PBM binding z-score [7]	PBM binding z-score [8]
CTACCAAGGTGAACATGGTCGTTGATTACTATTC	1.25	1.06	1.14	0.571	0.87	2.25	1.03	-0.0794
AATAGAGGGTCACTAGGCCAGAGTAGGTACGAAT	3.01	4.11	4.52	1.93	4.2	1.99	0.353	1.1
CAAACTAGGTCAAGAGGTCAAAGTACGCTTCCCG	5.69	8.23	7.27	3.15	8.07	4.23	2.61	4.76
TCGAGTTGGTCACGGAGGTCACACACGACGGGTA	4.47	4.77	4.81	1.32	4.92	3.77	2.24	3.52
ACTCGGAGGACAAAGGTCAGAGATACGCCAGTGA	4.52	6.21	5.31	1.01	5.52	3.61	0.755	1.56
TCGAGTCGGTTAGTCGGGGCATTCAGCCAACATA	-0.0359	-0.443	-0.657	0.05	-0.48	0.291	-0.232	0.101
CCGACTGGGGCAGCAAGGTTACCATACCATCCGG	1.52	0.772	0.82	-0.746	0.706	1.21	0.373	0.0128
AGGATGAGGTTAAGATCAGGGAAACAGAATACAT	1.48	2.1	1.71	0.731	2.55	2.66	1.15	1.08
CCTACTGGGCCACGAAAGGTCATTGCTTCAGTGA	4.75	4.81	4.35	0.871	4.81	3.73	0.827	2.61
CAAACTAGGTCAAGAGGTTAAAGTCCGCTTCCCG	4.23	6.18	5.49	1.61	5.2	3.36	1.36	1.86
ATCTCTAGATAACCAAGTTCAGTGAATGCCGAAC	1.07	0.446	0.535	0.852	0.659	0.42	0.172	2.11
CGAACGAGGGCATGAGTTGAGAGCAAATGCCGAT	0.724	1.46	1.56	1.8	1.02	1.25	-0.339	1.26
CAAACTAGGTCAAGGTAAAAGTCGGTTTGTGCCA	3.47	3.84	5.09	1.52	2.93	3.03	1.49	0.742
CCGAGTAGGTTATGAGGCATTCAGGCAACGGTGA	0.133	0.306	0.215	0.178	0.451	0.303	0.0556	0.0236
CCTCGCAGGACAGAAGGTCAGAGCTGTCCGCTTT	3.34	2.74	2.61	0.371	1.74	1.58	0.0874	0.0556
TCTTGTAGATCAGGAGGTTAAGAAAGCTGGCCAA	0.528	0.46	0.00207	0.445	1.29	0.711	-0.548	-0.308
GGAACGAGGGCAAGTTGATGGCAGAGTTTGATGG	1.59	1.66	1.92	2.1	1.05	1.34	0.188	1.5
GGTAGCAGGCCATTTGGGTCACTCAATGACGGGC	2.01	1.27	1.83	-0.513	0.775	1.84	0.696	0.494
